# Bioassay records as filed in PubChem.
# CCHF vOTU inh-1: CCHFV vOTU protease inhibitors, primary screen, biochemical, Pep-AMC substrate, fluorescence; inhibition, % at 11.5 µM; 370,000 compounds, 0.55% hits; also: 0% = vehicle wells with enzyme and 100% = no enzyme wells
# MazF activator: activators of E. coli MazEF toxin-antitoxin RNase, primary screen, biochemical, fluorescence, uHTS. activation, % at 20 µM. FAM/BHQ RNA-DNA oligo cleavage fluorescence, 5 h. AID 504720, 2011. 350,000 compounds, 0.32% hits; in the data active = activation above about 50%
# Target sequence (P0AE70 whole entry, looked up): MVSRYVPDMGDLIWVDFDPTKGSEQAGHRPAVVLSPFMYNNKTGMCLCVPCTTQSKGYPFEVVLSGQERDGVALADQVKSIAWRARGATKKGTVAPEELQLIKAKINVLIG
# VHR inh abs: VHR1 phosphatase inhibitors, primary screen, biochemical, absorbance, uHTS; Dual specificity protein phosphatase 3 (Homo sapiens), P51452; recombinant VHR phosphatase, pNPP absorbance; inhibition, % at 13.3 µM; 290,000 compounds, 0.52% hits; in the data active = inhibition above about 50%
# Target sequence (P51452 whole entry, looked up): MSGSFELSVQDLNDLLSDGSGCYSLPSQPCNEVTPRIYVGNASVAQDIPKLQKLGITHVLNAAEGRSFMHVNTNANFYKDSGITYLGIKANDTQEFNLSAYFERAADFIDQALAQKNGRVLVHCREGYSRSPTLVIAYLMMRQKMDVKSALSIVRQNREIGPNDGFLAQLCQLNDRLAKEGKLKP
# BJeLR lethal: MLPCN primary cell-based screen for lethality selective to Ras in HRASV12 cells. BJeLR (HRASV12) viability, CellTiter-Glo ATP luminescence, 48 h. inhibition, % (no concentration beside the values). 300,000 compounds, 0.17% hits; in the data active = inhibition above about 50%
# SARS 3CLpro inh: SARS-CoV 3CLpro protease inhibitors, primary screen, biochemical, quenched FRET | Replicase polyprotein 1ab (Severe acute respiratory syndrome coronavirus), P0C6X7 | recombinant SARS-CoV 3CLpro, quenched FRET peptide cleavage | inhibition, % at 6 µM | 290,000 compounds, 0.14% hits | AID 1706, 2009; in the data active = inhibition above about 12%
# CCHF vOTU inh-2: CCHFV vOTU protease inhibitors, confirmation, biochemical, Pep-AMC substrate, fluorescence | shares compounds with CCHF vOTU inh-1 | Recombinant CCHFV vOTU | inhibition, % at 11.5 µM | 1,900 compounds, 17% hits | AID 686976, 2013
# The depositor's hits bear a star; . = no result shown. A selection: hits, their analogues and other compounds. The true share with any hit is near 1.4%. Rule as the data show it, unless noted: active = inhibition above about 30%; inactive = the rest.
SMILES,CCHF vOTU inh-1,MazF activator,VHR inh abs,BJeLR lethal,SARS 3CLpro inh,CCHF vOTU inh-2
O=C1CCC/C1=C/Nc1ccc(Cl)cc1,19,1,24,-2,7,.
Nc1cc2c(cc1Br)[nH]c(=O)c1ccccc12,101*,9,.,.,.,84*
CCCCNC(=S)NNC(=O)c1cc(-c2cccnc2)nc2ccccc12,35*,-2,45,-19,-2,-9
Fc1ccc(C2=Nc3cccc4cccc(c34)N2)cc1,2,8,-8,5,-1,.
CCCCn1c(NS(=O)(=O)c2ccccc2)c(C(=O)OCC)c2nc3ccccc3nc21,35*,3,35,4,1,74*
O=C1CC(NCc2ccncc2)C(=O)N1c1ccccc1 (stereo not drawn),35*,-7,-16,0,-4,-9
OC(c1ccc(Cl)c(Cl)c1)c1ncc(-c2ccccc2C(F)(F)F)[nH]1 (stereo not drawn),34*,.,.,.,.,-10
CCCCCC(=O)N1C[C@@H](n2cc(-c3ccc(F)cc3)nn2)[C@H](O)C[C@@H]1c1ccc(Cl)cc1,34*,3,.,.,.,5
COc1ccc(C2=NN(c3ccccc3)C(=O)/C2=C\c2ccc(O)c(OC)c2)cc1,2,-14,-7,-2,2,.
CCCCCCCCN1C(=O)[C@@H](CC(=O)NCc2cccs2)C[C@@]2(C(=O)OC)C1=C[C@H](C(C)C)O[C@@H]2C1CC1,39*,.,.,.,.,20
COc1ccccc1NC(=O)C(=N\O)/C(C)=N/O,15,-4,-2,1,-4,.
CC1=C(C(=O)N2CCOCC2)CC(CC(=O)NCCN2CCOCC2)C(=O)N1Cc1ccccc1 (stereo not drawn),30*,4,.,.,.,-25
COc1cc(NC(=O)NC2CCCCN(Cc3ccc(Cl)cc3)C2=O)cc(OC)c1 (stereo not drawn),4,.,.,.,.,.
O=c1[nH]c(C2CCCN(S(=O)(=O)Cc3ccccc3)C2)nc2c1nnn2Cc1cccc(Cl)c1 (stereo not drawn),30*,-2,24,10,1,-5
Cc1ccc(S(=O)(=O)N(Cc2cc3cc4c(cc3[nH]c2=O)OCCO4)CC2CCCO2)cc1 (stereo not drawn),38*,-1,38,8,-3,-27
CC(=O)n1cc(C=C2C(=O)NC(=O)NC2=O)c2ccccc21,3,3,-20,-4,-1,.
CC(C)C[C@@H]1COc2cc(F)ccc2S(=O)(=O)N1C,0,.,.,.,.,.
COc1cc(/C=N\Nc2nncn2N)ccc1OC(C)=O,90*,2,13,-23,0,-22
CCOC(=O)Cc1nnc(Nc2ccc(C)cc2C)c2ccccc12,-11,3,-3,0,1,.
CCOc1cc(CNCc2ccc(C(=O)O)cc2)ccc1OC,-14,-7,11,-1,1,.
O=C(O)c1ccc(NC(=O)C2CC=CCC2C(=O)O)cc1 (stereo not drawn),4,0,6,9,-2,.
COC(=O)c1ccc(NC(=O)CNCc2ccncc2)cc1,32*,-3,-7,-2,1,-11
Cc1[nH][nH]c(=O)c1C(c1c(C)[nH][nH]c1=O)c1cn(C)c2ccccc12,44*,-4,25,.,2,-32
O=C(N/N=C/c1cccs1)c1cccc(NC(=O)c2ccc(Cl)cc2)c1,46*,.,0,-20,-1,5
C=CCC[C@H](Cc1ccc(F)cc1)C(=O)OC[C@@H](C)NC(=O)[C@H](CC=C)CC(=O)N(CCO)Cc1ccccc1,20,-4,.,.,.,.
SMILES,CCHF vOTU inh-1,MazF activator,VHR inh abs,BJeLR lethal,SARS 3CLpro inh,CCHF vOTU inh-2
C/C(=N\NC(=S)NC1CCCCC1)c1ccc(OC(F)F)cc1OC(F)F,33*,-7,13,-15,-8,-6
CCCc1c(C(=O)N/N=C/c2ccc(OC)c(OCc3ccccc3)c2)nnn1-c1nonc1N,-19,-57,10,11,6,.
CC(C)=CCC/C(C)=C/CC/C(C)=C/CC/C(C)=C/CC1=C(C)C(=O)c2ccccc2C1=O,3,-6,-1,1,.,.
COc1ccc(CN2CCN(Cc3ccccc3C(F)(F)F)CC2)c(OC)c1,30*,7,17,3,-1,-2
COc1cc2c(C#N)c(N3CCOCC3)nc(N)c2c(N)n1,-30,20,-1,-17,-6,.
COc1ccccc1/C=C1\SC(=S)N(CCC(=O)Nc2ccc(C(=O)O)c(O)c2)C1=O,35*,-8,27,5,3,16
C=CCN1C(=O)/C(=C/c2ccc(OC(C)=O)c(OCC)c2[N+](=O)[O-])SC1=S,30*,6,33,26,-2,82*
CC(=O)c1ccc(Nc2nc(-c3cccnc3)cs2)cc1,-2,2,8,1,2,.
O=C(COC(=O)c1n[nH]c2ccccc12)NC(=O)NCc1ccco1,35*,0,10,-1,0,-11
CCOC(=O)c1cccc(-c2cc(C(=O)OC)c3n(c2=O)CCC3)c1,-1,.,.,.,.,.
Cc1cccc(NC(=O)c2sc3nc4c(c(-c5cccs5)c3c2N)CN(C)CC4)c1,30*,7,0,13,-14,48*
CCOc1cccc(C(c2c(C)n(C)n(-c3ccccc3)c2=O)c2c(C)n(C)n(-c3ccccc3)c2=O)c1OC,-4,0,.,-3,-2,.
COC(=O)[C@H](C(C)C)N1CCc2nnn(Cc3ccccc3)c2-c2cc(F)ccc2S1(=O)=O,4,.,.,.,.,.
COc1ccc(S[C@]2(C(=O)N3CCN(C(C)=O)CC3)CC(=O)N(C(=O)c3ccccc3)[C@@H]2c2ccc(OC)cc2)cc1,-6,.,.,.,.,.
C#CCn1c(=NC(=O)c2ccc(S(=O)(=O)N3CCc4ccccc4C3)cc2)sc2cc(S(N)(=O)=O)ccc21,.,-36,17,9,3,.
CN(CCN1CCc2ccccc2C1)Cc1nc(-c2ccc3c(c2)OCO3)no1,-11,-2,0,-2,3,.
CC(=O)Nc1cccc(C(=O)/C=C/c2ccc(F)cc2)c1,5,4,11,0,7,.
COc1ccc(S[C@]2(C(=O)NC3CC3)CC(=O)N[C@@H]2c2ccc(OC)cc2)cc1,4,.,.,.,.,.
CCCCCCCCN1CCS(=O)(=O)N(Cc2ccc(C)cc2)C(C(=O)OC)C1 (stereo not drawn),30*,.,.,.,.,18
COc1ccc(-n2cc(COC(=O)NCCc3ccccc3)nn2)cc1,3,.,.,.,.,.
